RECQ1 helicase = qHTS Assay for Inhibitors of RecQ-Like Dna Helicase 1 (RECQ1); ATP-dependent DNA helicase Q1 (Homo sapiens), P46063; RECQ1 DNA unwinding, red fluorescence kinetic read; Potency, µM (series often up to 57.3 µM), most hits filed as inhibitors; 0.54% of 240,000 active; AID 2549, 2010; further: nearly all actives have a fitted effect of over 30% in size
Target sequence (P46063 whole entry, looked up): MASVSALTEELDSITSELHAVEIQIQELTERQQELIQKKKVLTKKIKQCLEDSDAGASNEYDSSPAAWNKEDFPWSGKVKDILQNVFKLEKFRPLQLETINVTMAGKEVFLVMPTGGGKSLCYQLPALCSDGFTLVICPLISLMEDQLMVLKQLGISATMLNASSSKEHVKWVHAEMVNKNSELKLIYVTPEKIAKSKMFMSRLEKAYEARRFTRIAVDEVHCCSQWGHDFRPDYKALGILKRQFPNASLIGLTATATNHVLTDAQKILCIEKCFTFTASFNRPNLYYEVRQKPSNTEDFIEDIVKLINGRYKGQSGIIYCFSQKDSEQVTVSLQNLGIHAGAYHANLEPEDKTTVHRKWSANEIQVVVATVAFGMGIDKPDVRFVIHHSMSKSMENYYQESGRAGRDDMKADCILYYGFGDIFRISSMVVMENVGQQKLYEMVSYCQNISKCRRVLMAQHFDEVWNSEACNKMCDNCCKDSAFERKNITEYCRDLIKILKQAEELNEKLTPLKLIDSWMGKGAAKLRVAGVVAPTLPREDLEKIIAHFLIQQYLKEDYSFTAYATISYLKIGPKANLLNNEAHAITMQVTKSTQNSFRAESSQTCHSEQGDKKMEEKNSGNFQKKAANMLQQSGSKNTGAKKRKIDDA
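RECQ1T1 50 nM; forked duplex (20 bp + 30-nt ss tails) 200 nM, ATP 2 mM final; pH 8.0, 2 mM MgCl2, 2.5 ug/ml poly(dI-dC); 15 min compound preincubation; discontinuous kinetic read over 2 h at RT.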
BLM helicase inh = qHTS Assay for Inhibitors of Bloom's syndrome helicase (BLM); 0.2% of 350,000 active; recombinant BLM DNA unwinding, fluorescence dequenching; Potency, µM (top dose mostly 56.1 µM), usual class: inhibitors; RecQ-like DNA helicase BLM (Homo sapiens), P54132; further: nearly all actives have a fitted effect of over 35% in size
APE1 inh-1 = qHTS Assay for Inhibitors of the Human Apurinic/apyrimidinic Endonuclease 1 (APE1). DNA repair nuclease/redox regulator APEX1 (Homo sapiens), P27695. recombinant APE1, TAMRA/BHQ-2 abasic DNA cleavage fluorescence. Potency, µM (titrated, usually from 65.8 µM), most hits filed as inhibitors. 0.35% of 350,000 active. AID 2517, 2012; further: nearly all actives have a fitted effect of over 55% in size
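Compound pre-exposure to 0.75 nM APE1, 15 min at ambient temperature. Reaction initiated with 50 nM TAMRA/BHQ-2 THF substrate, read immediately in kinetic mode, 525 nm excitation, 598 nm emission.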
GCN5L2 inh = qHTS Assay for Inhibitors of GCN5L2; Histone acetyltransferase KAT2A (Homo sapiens), Q92830; GCN5L2 HAT assay, ThioGlo1 CoA-SH fluorescence; Potency, µM (doses to about 58.9 µM), most hits filed as inhibitors; 0.21% of 390,000 active; AID 504327, 2011
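GCN5L2 (20 nM) in 50mM HEPES pH 7.5, 0.1mM EDTA, 0.01% Tween-20 preincubated 15 min with compounds at room temperature. Reaction started with H3(1-25) 75uM, acetyl-CoA 70uM, ThioGlo1 50uM; CoA-thiol fluorescence (Ex340/Em540) read at 0 and 20 min.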
RGS4 inhibitor = Inhibitors of Regulator of G Protein Signaling (RGS) 4: qHTS. Regulator of G-protein signaling 4 (Homo sapiens), P49798. Transcreener GDP fluorescence polarization, RGS4-accelerated GTP hydrolysis. Potency, µM (doses to about 114 µM), actives largely listed as inhibitors. 0.039% of 390,000 active; further: nearly all actives have a fitted effect of over 75% in size
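MLSMR compounds (23 nl, pin-transferred) preincubated 10 min at room temperature with a 500nM (2x) first reagent, then RGS4 at 900nM (2x) plus Transcreener GDP mix added; fluorescence polarization (620/688 nm) read before and after 90 min at 30 °C.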
TDP1 block = qHTS Assay for Inhibitors of Tyrosyl-DNA Phosphodiesterase (TDP1). Tyrosyl-DNA phosphodiesterase 1 (Homo sapiens), Q9NUW8. recombinant TDP1, AlphaScreen DNA substrate cleavage. Potency, µM (doses to about 130 µM), usual class: inhibitors. 0.28% of 350,000 active. AID 485290, 2010; further: nearly all actives have a fitted effect of over 40% in size
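Compounds were preincubated with Tdp1 (1 nM final) for 15 min at room temperature before substrate (15 nM final) started a 5 min reaction; beads (10 ug/ml final) were then added for 10 min before AlphaScreen detection.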
DNA dye displace = Counterscreen for APE1 Inhibitors: Fluorescent Dye Displacement Assay. shares compounds with APE1 inh-1. DNA fluorescent dye displacement counterscreen, fluorescence. Potency, µM (doses to about 28.5 µM), actives largely listed as inhibitors. 7% of 480 active. AID 2564, 2010;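 further: loss of thiazole orange fluorescence as the dye is displaced from duplex DNA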
EndoIV counter = Counterscreen for APE1 Inhibitors: qHTS Assay for Inhibitors of Endonuclease IV | 4% of 560 active | shares compounds with APE1 inh-1 | E. coli Endo IV, fluorogenic AP-site DNA cleavage | Potency, µM (doses to about 27.1 µM), hits mostly inhibitors
APE1 inh-2 = Confirmation qHTS Assay for Inhibitors of the Human Apurinic/apyrimidinic Endonuclease 1 (APE1) | shares compounds with APE1 inh-1 | purified APE1, fluorogenic abasic-site DNA cleavage | Potency, µM (titrated, usually from 57.1 µM), actives largely listed as inhibitors | 44% of 750 active | AID 2572, 2010; further: nearly all actives have a fitted effect of over 30% in size
APE1 FP inh = qHTS FP-Based Assay for Inhibitors of the Human Apurinic/apyrimidinic Endonuclease 1 (APE1); Potency, µM (top dose mostly 28.5 µM), most hits filed as inhibitors; AID 2573, 2010; APE1 binding to TAMRA-labelled double-stranded DNA, fluorescence polarization displacement; 7% of 480 active; shares compounds with APE1 inh-1
Of the large screens only hits and unclear results are named; the others gave an inactive call (follow-up assays come after a bar, where shown); ! = a repeat was not active. Rows were chosen to be rich in hits. Some 0.87% of all compounds tested hit in one or more screens of this group. The call rests on the fitted dose curve; in most records, active means well fitted curve in the direction sought with a large enough effect; inconclusive means small, poorly fitted or top-dose-only effect, or another doubt; inactive means no such curve, though single readings can be large; an effect the other way counts as inactive or inconclusive.

O=c1cc(-c2ccccc2O)oc2cc(O)ccc12	none (no result: RGS4 inhibitor)
CC(=O)Nc1ccn(C2CC3OCC(NC(=O)C(NC(=O)OC(C)(C)C)C(C)OCc4ccccc4)C3O2)c(=O)n1 (stereo not drawn)	none (no result: GCN5L2 inh)
CC(=O)OC1CCC2(C)C3CCC4(C)C(CC5CCCCC54C(C)=O)C3CC(=O)[C@@]2(O)C1 (stereo partly drawn)	none (no result: GCN5L2 inh, RGS4 inhibitor)
Nc1cc(C(=O)O)ccc1Sc1ccccc1C(=O)O	APE1 inh-1 inconclusive, TDP1 block 44.7µM | APE1 inh-2 inactive
Cc1c(Br)c(O)c(Br)c2sc(=O)oc12	RECQ1 helicase 22.4µM, APE1 inh-1 inconclusive | DNA dye displace inactive | EndoIV counter inactive | APE1 inh-2 inactive | APE1 FP inh inactive
CC(C)(C)OC(=O)Cc1nnc(-c2cc3ccccc3[nH]2)s1	none (no result: RECQ1 helicase, BLM helicase inh, APE1 inh-1, GCN5L2 inh, RGS4 inhibitor)
O=C1CC(c2ccc(O)c(O)c2)Oc2cc(O)cc(O)c21 (stereo not drawn)	RECQ1 helicase inconclusive, APE1 inh-1 12.6µM | DNA dye displace inactive | EndoIV counter inactive | APE1 inh-2 inconclusive | APE1 FP inh inactive
CC(=O)O[C@]1(C(C)=O)CC[C@H]2C3C=C(Cl)C4=CC(=O)[C@@H]5C[C@H]5[C@]4(C)C3CC[C@@]21C (stereo partly drawn)	none (no result: BLM helicase inh, GCN5L2 inh, RGS4 inhibitor)
CC1CCN(Cc2c(O)ccc3c2O/C(=C\c2ccco2)C3=O)CC1	RGS4 inhibitor inconclusive
C/C=C/c1ccc(OCC(=O)O)c(OC)c1	none
COc1cccc(-c2no[n+]([O-])c2C#N)c1	none (no result: RECQ1 helicase, BLM helicase inh, GCN5L2 inh, RGS4 inhibitor, TDP1 block)
Oc1ccc(NCc2ccccc2OCc2ccccc2Cl)cc1	none (no result: RECQ1 helicase, APE1 inh-1)
C=CCn1c(COc2cccc(C)c2)nnc1SCC(=O)NC(=O)NCc1ccco1	APE1 inh-1 inconclusive (no result: TDP1 block) | DNA dye displace inactive | EndoIV counter inactive | APE1 inh-2 inconclusive | APE1 FP inh inactive
COc1ccc([C@]23Cc4cc(C#N)ccc4C(O2)c2c(c4ccc(OC)cc4oc2=O)O3)cc1	none (no result: RECQ1 helicase, RGS4 inhibitor, TDP1 block)
O=c1oc2c3c4c(cc2s1)CCCN4CCC3	RECQ1 helicase 28.2µM, BLM helicase inh inconclusive, APE1 inh-1 28.2µM, RGS4 inhibitor inconclusive, TDP1 block 14.1µM | DNA dye displace inactive | EndoIV counter inactive | APE1 inh-2 15.8µM | APE1 FP inh inactive
COc1ccc(C2Nc3ccccc3C(=O)N2Cc2ccccc2)cc1COc1ccc([N+](=O)[O-])cc1 (stereo not drawn)	none (no result: RECQ1 helicase, BLM helicase inh, APE1 inh-1, GCN5L2 inh)
NC(=O)C1CCN(C2CC(=O)NC2=O)CC1 (stereo not drawn)	APE1 inh-1 inconclusive (no result: TDP1 block) | DNA dye displace inactive | EndoIV counter inactive | APE1 inh-2 inconclusive | APE1 FP inh inactive
O=C(O)c1cccc(-n2cccc2/C=C2/NC(=O)N(Cc3ccccc3F)C2=O)c1	RECQ1 helicase inconclusive, APE1 inh-1 12.6µM, TDP1 block 2.82µM | APE1 inh-2 inconclusive
COc1cccc(NC(=O)CSc2nnc(-c3ccco3)c(-c3ccco3)n2)c1	GCN5L2 inh inconclusive, RGS4 inhibitor inconclusive (no result: RECQ1 helicase, TDP1 block)
S=C(Nc1cccnc1)Nc1cccc2cnccc12	RGS4 inhibitor inconclusive
COc1ccc(O)c(C2Nc3ccccc3C(=O)N2Cc2ccccc2)c1 (stereo not drawn)	none (no result: RECQ1 helicase, BLM helicase inh, APE1 inh-1, GCN5L2 inh, RGS4 inhibitor)
C=CC1=C(C(=O)O)N2C(=O)[C@@H](NC(=O)/C(=N\OCC(=O)O)c3csc(N)n3)[C@@H]2SC1	TDP1 block 14µM (no result: APE1 inh-1, RGS4 inhibitor) | DNA dye displace inactive | EndoIV counter inactive | APE1 inh-2 13µM | APE1 FP inh inactive
Nc1ccc(C(=O)N/N=C/c2cn(Cc3ccc(F)cc3)c3ccccc23)cc1	none (no result: RECQ1 helicase)
COc1ccc2c(c1)c(=O)oc1cc(OCC(=O)NC3CCCCC3)ccc12	APE1 inh-1 11µM (no result: TDP1 block) | DNA dye displace inactive | EndoIV counter inactive | APE1 inh-2 5.6µM | APE1 FP inh inactive
N#C/C(=C/c1cccn1-c1cccc(C(=O)O)c1)c1ccc(F)cc1	APE1 inh-1 25.1µM (no result: TDP1 block) | DNA dye displace inactive | EndoIV counter inactive | APE1 inh-2 inconclusive | APE1 FP inh inactive

High-throughput results from PubChem BioAssay.
